Data taken from PubChem BioAssay (EPA / NIEHS).
Several values for one entry are separate records, joined by “and”; a condition that tells them apart may be missing. Identical values can stand only once. A structure can be active in one record and inactive in another. Activity calls are given as the source filed them. The calls were made as follows: active = hit-call score of the fitted dose curve at least 0.9, where 1 is the maximum; inactive = score below 0.9.

Assays:
[1] = read-out: Interleukin-8 (IL8), CXCL8 (gene 3576); assay: BSK_BF4T_IL8: BioMAP Diversity Plus: BF4T Assay for Interleukin-8 (IL8) Biomarker Activity (AID 2284263); conditions: primary human bronchial epithelial cells with fibroblasts
Outline: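 Human bronchial epithelial cells with dermal fibroblasts co-culture; IL-8 measured by ELISA 24 hours after dosing, fitted vs DMSO. Cytotoxicity tracked in parallel cultures by SRB total-protein staining.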

[2] = read-out: Interleukin-1 alpha (IL1a), IL1A (gene 3552); assay: BSK_BF4T_IL1a: BioMAP Diversity Plus: BF4T Assay for Interleukin-1 alpha (IL1a) Biomarker Activity (AID 2284264); conditions: primary human bronchial epithelial cells with fibroblasts
Outline: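 Human bronchial epithelial cells co-cultured with dermal fibroblasts, dosed and read at 24 h. Secreted/surface IL-1α quantified by ELISA; gain-of-signal fitted relative to DMSO baseline. Parallel SRB total-protein staining tracked cytotoxicity.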

[3] = read-out: Decorin, DCN (gene 1634); assay: BSK_MyoF_Decorin: BioMAP Diversity Plus: MyoF Assay for Decorin Biomarker Activity (AID 2284265); conditions: primary human lung fibroblasts
Outline: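 Decorin protein was quantified by ELISA 24 h after chemical addition to primary human lung fibroblasts and analysed as increase over DMSO. Cytotoxicity was tracked in parallel cultures by SRB total-protein staining read at 560 nm.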

[4] = read-out: KRT18 (gene 3875); assay: BSK_BF4T_Keratin818: BioMAP Diversity Plus: BF4T Assay for Keratin 818 Biomarker Activity (AID 2284266); conditions: primary human bronchial epithelial cells with fibroblasts
Outline: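 Co-culture of human bronchial epithelial cells and dermal fibroblasts, chemical exposure 24 h. Keratin 8/18 measured by ELISA; positive-direction fit vs DMSO. SRB total protein run in parallel cultures for cytotoxicity.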

[5] = BSK_MyoF_SRB: Viability Assessment in the BioMAP Diversity Plus: MyoF Assay (AID 2284267); conditions: primary human lung fibroblasts;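 also: total protein by SRB absorbance in parallel cultures as cytotoxicity measure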
Outline: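 Human lung fibroblasts, 24 h after chemical dosing; total protein measured by 0.1% sulforhodamine B staining after 10% TCA fixation, read at 560 nm, fitted relative to DMSO baseline.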

[6] = read-out: Matrix Metallopeptidase 1 (MMP1), MMP1 (gene 4312); assay: BSK_MyoF_MMP1: BioMAP Diversity Plus: MyoF Assay for Matrix Metallopeptidase 1 (MMP1) Biomarker Activity (AID 2284268); conditions: primary human lung fibroblasts
Outline: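 Human lung fibroblasts (MyoF system) exposed to chemical for 24 h in 96-well format; MMP1 biomarker quantified by ELISA, with activity fitted in the positive direction relative to DMSO baseline.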

[7] = read-out: Matrix Metallopeptidase 1 (MMP1), MMP1 (gene 4312); assay: BSK_BF4T_MMP1: BioMAP Diversity Plus: BF4T Assay for Matrix Metallopeptidase 1 (MMP1) Biomarker Activity (AID 2284270); conditions: primary human bronchial epithelial cells with fibroblasts
Outline: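 Co-culture of human bronchial epithelial cells and dermal fibroblasts; MMP-1 levels measured by ELISA 24 hours after chemical dosing, relative to DMSO. Cytotoxicity checked in parallel cultures by SRB total-protein staining.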

[8] = read-out: Matrix Metallopeptidase 3 (MMP3), MMP3 (gene 4314); assay: BSK_BF4T_MMP3: BioMAP Diversity Plus: BF4T Assay for Matrix Metallopeptidase 3 (MMP3) Biomarker Activity (AID 2284271); conditions: primary human bronchial epithelial cells with fibroblasts
Outline: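 Co-culture of human bronchial epithelial cells and dermal fibroblasts dosed 24 h; MMP-3 measured by ELISA, positive-direction fit versus DMSO. Cytotoxicity tracked by SRB total-protein staining (560 nm) in parallel cultures.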

[9] = read-out: Tissue plasminogen activator (tPA), PLAT (gene 5327); assay: BSK_BF4T_tPA: BioMAP Diversity Plus: BF4T Assay for Tissue plasminogen activator (tPA) Biomarker Activity (AID 2284272); conditions: primary human bronchial epithelial cells with fibroblasts
Outline: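 tPA level quantified by ELISA at 24 h post-treatment in bronchial epithelial/dermal fibroblast co-cultures, gain of signal scored against DMSO baseline. Parallel cultures stained with 0.1% SRB (560 nm) to flag overt cytotoxicity.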

[10] = read-out: Matrix Metallopeptidase 9 (MMP9), MMP9 (gene 4318); assay: BSK_BF4T_MMP9: BioMAP Diversity Plus: BF4T Assay for Matrix Metallopeptidase 9 (MMP9) Biomarker Activity (AID 2284276); conditions: primary human bronchial epithelial cells with fibroblasts
Outline: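 Co-culture of human bronchial epithelial cells and dermal fibroblasts dosed for 24 h; MMP-9 quantified by ELISA and fitted upward versus DMSO. Cytotoxicity monitored in parallel cultures by SRB total-protein staining at the biomarker time point.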

[11] = read-out: Interleukin-8 (IL8), CXCL8 (gene 3576); assay: BSK_IMphg_IL8: BioMAP Diversity Plus: IMphg Assay for Interleukin-8 (IL8) Biomarker Activity (AID 2284277); conditions: primary human endothelial cells with macrophages
Outline: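 Co-culture of human venular endothelial cells and macrophages exposed to chemicals for 24 h; IL-8 quantified by ELISA and compared against the DMSO baseline, with SRB total-protein staining in parallel cultures for cytotoxicity.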

[12] = read-out: Intercellular Adhesion Molecule 1 (ICAM1), ICAM1 (gene 3383); assay: BSK_BE3C_ICAM1: BioMAP Diversity Plus: BE3C Assay for Intercellular Adhesion Molecule 1 (ICAM1) Biomarker Activity (AID 2284278); conditions: primary human bronchial epithelial cells
Outline: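 Primary human bronchial epithelial cells in BE3C system, 24 h after chemical dosing; cell-surface ICAM-1 measured by ELISA relative to DMSO. Parallel SRB staining (0.1% SRB after 10% TCA fixation, read at 560 nm) assessed cytotoxicity.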

[13] = read-out: Interferon-inducible T-cell alpha chemoattractant (ITAC), CXCL11 (gene 6373); assay: BSK_BE3C_ITAC: BioMAP Diversity Plus: BE3C Assay for Interferon-inducible T-cell alpha chemoattractant (ITAC) Biomarker Activity (AID 2284279); conditions: primary human bronchial epithelial cells
Outline: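 Steps: dose human bronchial epithelial cells with chemical; incubate 24 h; measure I-TAC by ELISA; fit endpoint in positive direction against DMSO control. Cytotoxicity was checked in parallel cultures by SRB staining at harvest.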

[14] = read-out: Interleukin-8 (IL8), CXCL8 (gene 3576); assay: BSK_BE3C_IL8: BioMAP Diversity Plus: BE3C Assay for Interleukin-8 (IL8) Biomarker Activity (AID 2284280); conditions: primary human bronchial epithelial cells
Outline: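 Primary human bronchial epithelial cells (BE3C system) exposed 24 h; IL-8 measured by ELISA and fitted in positive direction versus DMSO. Overt cytotoxicity assessed by SRB total-protein staining in parallel cultures.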

[15] = read-out: Epidermal growth factor receptor (EGFR), EGFR (gene 1956); assay: BSK_BE3C_EGFR: BioMAP Diversity Plus: BE3C Assay for Epidermal growth factor receptor (EGFR) Biomarker Activity (AID 2284281); conditions: primary human bronchial epithelial cells
Outline: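 Human primary bronchial epithelial cells (BE3C system) dosed with chemicals; EGFR measured by ELISA at 24 h, fitted in the positive direction relative to DMSO. Cytotoxicity tracked in parallel cultures by SRB total-protein staining.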

[16] = read-out: KRT18 (gene 3875); assay: BSK_BE3C_Keratin818: BioMAP Diversity Plus: BE3C Assay for Keratin 818 Biomarker Activity (AID 2284282); conditions: primary human bronchial epithelial cells
Outline: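 Primary human bronchial epithelial cells treated 24 h; Keratin 8/18 quantified by ELISA, fit relative to DMSO. Cytotoxicity tracked in parallel cultures by sulforhodamine B total-protein staining.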

[17] = read-out: TIMP metallopeptidase inhibitor 1 (TIMP1), TIMP1 (gene 7076); assay: BSK_MyoF_TIMP1: BioMAP Diversity Plus: MyoF Assay for TIMP metallopeptidase inhibitor 1 (TIMP1) Biomarker Activity (AID 2284269); conditions: primary human lung fibroblasts
Outline: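 Primary human lung fibroblasts, MyoF multiplex system; chemical exposure 24 h; TIMP-1 by ELISA; positive fitting direction vs DMSO control.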

[18] = read-out: Plasminogen Activator Inhibitor-1 (PAI1), SERPINE1 (gene 5054); assay: BSK_BF4T_PAI1: BioMAP Diversity Plus: BF4T Assay for Plasminogen Activator Inhibitor-1 (PAI1) Biomarker Activity (AID 2284273); conditions: primary human bronchial epithelial cells with fibroblasts
Outline: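 Co-culture of human bronchial epithelial cells and dermal fibroblasts exposed to compound for 24 h. PAI-1 measured by ELISA; activity fitted in positive direction versus DMSO. Parallel SRB staining assessed overt cytotoxicity.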

Measured: AC50

O=C(O)C(F)(F)C(F)(F)C(F)(F)C(F)(F)C(F)(F)C(F)(F)C(F)(F)C(F)(F)C(F)(F)C(F)F
active: [2] 38.8 µM and 20.5 µM | [4] 22.7 µM and 30 µM | [5] 21.3 µM and 21.9 µM | [7] 49.7 µM | [8] 30 µM | [9] 9.23 µM and 5.95 µM | [10] 21.4 µM and 15.7 µM | [12] 20.3 µM and 21.1 µM | [13] 9.92 µM and 11.3 µM | [15] 7.89 µM | [16] 19.6 µM and 10.5 µM
inactive: [1] | [3] | [6] | [7] | [8] | [11] | [14] | [15]

FC(F)(F)C(F)(F)C(F)(F)N(C(F)(F)C(F)(F)C(F)(F)F)C(F)(F)C(F)(F)C(F)(F)F
not listed: [7] | [18]
inactive: all other assays above

O=C(O)C(F)(F)C(F)(F)C(F)(F)C(F)(F)C(F)(F)C(F)(F)C(F)(F)C(F)(F)C(F)(F)C(F)(F)C(F)(F)C(F)(F)F
not listed: [7] | [17] | [18]
inactive: all other assays above

FC(F)(F)C(F)(F)C(F)(F)C(F)(F)C(F)(F)C(F)(F)C(F)(F)I
inactive: [1] | [2] | [3] | [4] | [8] | [9] | [10] | [11] | [12] | [13] | [14] | [15] | [16]
active: [1] 0.0527 µM | [6] 2.4 µM and 2.55 µM

O=C(O)C(F)(F)C(F)(F)F
active: [14] 26.1 µM
inactive: [1] | [2] | [3] | [4] | [5] | [6] | [8] | [9] | [18] | [10] | [11] | [12] | [13] | [14] | [15] | [16]

O=S(=O)(O)C(F)(F)C(F)(F)C(F)(F)C(F)(F)C(F)(F)C(F)(F)C(F)(F)F
inactive: [1] | [2] | [3] | [4] | [5] | [6] | [17] | [8] | [9] | [18] | [10] | [11] | [12] | [13] | [14] | [15] | [16]
active: [1] 10.4 µM | [8] 15.6 µM
